# Rows were chosen to be rich in hits. Some 1.1% of all compounds tested hit in one or more screens of this group.
# SRC1 inh: human NCOA1 inhibition; Q15788; HEK293 GAL4-SRC1 luciferase reporter, luminescence; inhibition, % at 3.6 µM; 360,000 tested, 0.12% active; AID 588354;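 active = inhibition above the campaign mean plus 3 SD, with each screening campaign given its own cutoff, cut at about 60% in these data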;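 note: 0% = DMSO treated cells and 100% = gossypol at 36 µM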
# NCOA2 inhibitor: inhibits human steroid receptor coactivator 2; inhibition, % at 9 µM; 370,000 tested, 0.17% active; HEK293 GAL4-SRC2 luciferase reporter, luminescence; Q15596;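 active = inhibition above the mean inhibition of all tested compounds plus 3 SD, set per campaign, cut at about 52% in these data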;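 note: 0% = DMSO treated cells and 100% = cells given Gossypol at 36 µM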
# COUP-TFII inh: blocks human COUP-TFII nuclear receptor | inhibition, % at 8.6 µM | HEK293T NGFI-A luciferase reporter, luminescence | P24468 | 370,000 tested, 0.7% active;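 active = inhibition above a per-plate cutoff, mean inhibition of test wells between control levels plus 3 SD, cut at about 38% in these data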;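 note: cells cotransfected with COUP-TFII expression vector driving the NGFI-A reporter; 0% = median of COUP-TF2 test wells and 100% = reporter-only cells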
# NR5A2 inv ag: inverse agonists of human LRH-1 (NR5A2). O00482. AID 602396. inhibition, % at 3.6 µM. 360,000 tested, 0.13% active. HEK293T StAR-luciferase reporter, LRH-1 transfected, 24 h;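 active = inhibition above the mean inhibition of all tested compounds plus 3 SD, cut at about 73% in these data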;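 note: 0% = DMSO wells and 100% = reporter-only cells lacking LRH-1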
# GalR3 antag: human GalR3 antagonism; O60755; HEK293 GalR3-CNG cAMP membrane potential fluorescence; galR3 body fused to GalR1 C-terminus; inhibition, % at 3 µM; 360,000 tested, 0.44% active;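 active = inhibition above the screen-wide average plus 3 SD, cut at about 13% in these data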;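 note: forskolin and galanin both at EC90 stimulate the cells; cAMP rise reported by CNG channel membrane potential dye signal; 0% = forskolin plus galanin with DMSO and 100% = forskolin alone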
# NCOA3 inh: human NCOA3 inhibition; HEK293 GAL4-SRC3 luciferase reporter, luminescence; inhibition, % at 3.6 µM; AID 588352; 360,000 tested, 0.17% active; Q9Y6Q9;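 active = inhibition above a per-campaign cutoff, the mean of all compounds plus 3 SD, cut at about 60% in these data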;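 note: 0% = DMSO-treated cells and 100% = gossypol-treated cells at 36 µM; higher means less SRC3-driven luciferase light from the GAL4 reporter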
# GalR3 conf: confirmation of human galanin receptor 3 antagonists | shares compounds with GalR3 antag | HEK293 GalR3 CNG cAMP biosensor, membrane potential fluorescence; galR3 fused to GalR1 carboxy tail; challenged with forskolin and galanin at EC90 | inhibition, % at 3 µM | 1,600 tested, 59% active | AID 652245;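 active = inhibition above the primary screen's cutoff, the mean inhibition of all screened compounds plus 3 SD, cut at about 13% in these data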;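 note: 0% = forskolin plus galanin and 100% = forskolin alone with DMSO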
# HEK-CNG parental: parental cell agonism counter-screen for GalR3 antagonists; HEK293-CNG parental cells, cAMP membrane potential fluorescence; normalised: DMSO wells 0%, forskolin wells 100%; activation, % at 3 µM; AID 652268; 1,600 tested, 10% active; shares compounds with GalR3 antag; in the data active = activation above about 1.3%
# Gal4-VP16 ctr: inhibits VP16 reporter, flagging COUP-TFII antagonist hits; shares compounds with COUP-TFII inh; HEK293 Gal4-VP16 luciferase reporter, luminescence; inhibition, % at 8.5 µM; 2,500 tested, 25% active; AID 687007; in the data active = inhibition above about 13%
# COUP-TFII conf: COUP-TFII (NR2F2) inhibition, confirmation assay. shares compounds with COUP-TFII inh. HEK293 NGFI-A luciferase reporter, luminescence. inhibition, % at 8.5 µM. 2,500 tested, 45% active;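 active = mean inhibition over three repeats above a set limit taken from the earlier primary screen, cut at about 38% in these data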;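 note: 100% = cells given the luciferase reporter alone without the COUP-TF2 vector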
# * marks the source's active call; other numbers are inactive results; nt = not tested or not shown.
SMILES,SRC1 inh,NCOA2 inhibitor,COUP-TFII inh,NR5A2 inv ag,GalR3 antag,NCOA3 inh,GalR3 conf,HEK-CNG parental,Gal4-VP16 ctr,COUP-TFII conf
C/C(=N\NC(=O)c1ccc(C(=O)N/N=C(\C)c2ccco2)o1)c1ccco1,5,-26,-16,-5,2,-7,nt,nt,nt,nt
Cc1nc(SCc2nc3ccccc3[nH]2)c2oc3ccccc3c2n1,6,-9,-20,-3,1,17,nt,nt,nt,nt
COc1ccc(Cn2cc(CN3[C@@H](C)COc4cc(Br)ccc4S3(=O)=O)nn2)cc1,nt,6,-14,nt,nt,nt,nt,nt,nt,nt
C[C@H](CO)N1C[C@H](C)[C@@H](CN(C)C(=O)Cc2ccccc2)OCc2cn(nn2)CCCC1=O,nt,-1,5,nt,-5,nt,nt,nt,nt,nt
CC1CCN(CCc2nc3cc(NC(=O)COc4ccc([N+](=O)[O-])cc4)ccc3n2C)CC1,-18,-10,-7,22,-9,22,nt,nt,nt,nt
C#Cc1ccc(NC(=O)C2(C)CCN2C(=O)Cc2ccc(C(C)(C)C)cc2)cc1 (stereo unspecified),10,21,61*,42,27*,8,94*,0,3,43*
Cc1cccc(-c2cccc3c4c([nH]c23)[C@@H]2C[C@H](N(C)C(=O)c3ccco3)[C@H]([C@H](C)O)C(=O)N2CC4)c1,nt,-8,18,nt,nt,nt,nt,nt,nt,nt
CCc1cc(C(=O)NC2CCCc3c2cnn3-c2cccc(C)c2C)n(C)n1 (stereo unspecified),nt,12,64*,nt,99*,nt,102*,0,9,66*
Fc1ccc(CN2CCN(c3ncc(Cc4ccccc4)cn3)CC2)c(Cl)c1,nt,24,51*,nt,82*,nt,109*,0,6,47*
COc1ccc(-c2c(-c3ccc(O)cc3O)n[nH]c2C(F)(F)F)cc1,15,-4,16,19,-5,-13,nt,nt,nt,nt
Cc1cc(/C=N/n2cnnc2)c(C)n1-c1ccc(OCc2ccc(Cl)cc2)cc1,16,30,68*,44,41*,23,64*,1,41*,88*
O=C(c1cc2sccc2n1Cc1ccc(F)cc1)N1CCN(c2nc3ccccc3s2)CC1,10,36,56*,25,17*,18,73*,1,4,29
CC(=O)Oc1ccc2c(c1)OC(c1ccccc1)CC21CC(C)(C)NC(=S)N1 (stereo unspecified),17,-18,3,14,nt,6,2,0,nt,nt
COc1cc2c(cc1OC)-c1cc(NC3CCCCCCC3)nc(=O)n1CC2,-54,-26,-33,4,47*,-20,57*,1.4*,nt,nt
CN(C)CCCNS(=O)(=O)c1ccc(NC2CCCCCC2)c([N+](=O)[O-])c1,9,14,53*,25,78*,12,100*,1.6*,5,39*
Cc1ccc(S(=O)(=O)n2c3ccc(Cl)cc3c3nc(C)sc32)cc1,8,10,-4,3,nt,-3,2,0,nt,nt
Oc1c(Br)cc(Br)cc1C=NCc1ccccc1,-63,-36,19,11,nt,5,2,1,nt,nt
S=C(Nc1ccc(Cl)cc1)c1nc2ccccc2s1,-59,-33,-23,-45,-2,-67,nt,nt,nt,nt
CNc1ccccc1C(C)(C)c1cc(-c2ccc(F)cc2)no1,11,1,45*,17,49*,26,69*,0,2,31
CN(C)CCCNC(=O)c1c(N)[nH]c(C(=O)c2ccc(Br)cc2)c1-c1ccc(Br)cc1,nt,-17,-4,nt,-9,nt,nt,nt,nt,nt
O=C(NC1CCN(Cc2ccccc2)CC1)c1cccc(S(=O)(=O)Nc2ccc(F)cc2)c1,16,16,55*,24,17*,21,54*,0,3,34
COc1ccc(/C=N/NC(=O)C(=O)N2CCCCCC2)cc1[N+](=O)[O-],-31,1,-9,-12,17*,-35,22*,0,nt,nt
COc1ccc(CCNC(=O)c2ccc3c(c2)OCCO3)cc1,-39,-29,-20,-76,-6,-42,nt,nt,nt,nt
COc1cccc(N2CCN(CC(=O)NCc3cccc(OC)c3OC)CC2)c1,nt,13,2,nt,nt,nt,nt,nt,nt,nt
Cc1cccc(-n2ncc3c2CCCC3NC(=O)c2ccncc2)c1C (stereo unspecified),31,5,64*,49,90*,18,111*,-1,2,49*
SMILES,SRC1 inh,NCOA2 inhibitor,COUP-TFII inh,NR5A2 inv ag,GalR3 antag,NCOA3 inh,GalR3 conf,HEK-CNG parental,Gal4-VP16 ctr,COUP-TFII conf
CC(C)(C)c1ccc(-c2cn(-c3ccc(Br)cc3)c3[n+]2CCCS3)cc1,51,21,50*,83*,25*,50,60*,1.7*,18*,37
O=C(Nc1cccc(S(=O)(=O)N2CCOCC2)c1)c1cccc(S(=O)(=O)N2CCCC2)c1,-9,-8,21,3,-1,2,nt,nt,nt,nt
CCN(CC)S(=O)(=O)c1cc(NC(=O)CNc2cccc(S(=O)(=O)N3CCOCC3)c2)ccc1C,36,0,56*,38,93*,28,116*,-1,8,54*
O=C(CSc1nnc(Cn2nnc3ccccc32)o1)N(Cc1ccc(F)cc1)c1ccccc1,29,24,79*,50,92*,32,114*,0,0,62*
CCN(CC)S(=O)(=O)c1ccc(Oc2ccccc2OC)cc1,4,-6,14,-8,-3,0,nt,nt,nt,nt
COC(=O)[C@]12C[C@H](CC(=O)N3CCOCC3)C(=O)N(Cc3ccccc3)C1=C[C@H](C(C)(C)C)O[C@@H]2C,nt,-7,-6,nt,-2,nt,nt,nt,nt,nt
O=C(Nc1ccncc1)c1ccc(-c2ccccc2)cc1,-31,-35,62*,-8,nt,8,56*,-1,-87,33
CC(C)(C)OC(=O)NCCCCCc1cn([C@@H](CO)C(=O)NCCCCCCCCCCC(=O)N2CCN(C(=O)OC(C)(C)C)CC2)nn1,53,54*,69*,48,88*,72*,102*,0,-6,79*
Cc1cc(C(=O)O[C@H]2CCC[C@]3(C(=O)N(Cc4ccccc4)c4ccccc43)[C@H]2NC(=O)CCc2ccccc2)no1,nt,-23,5,nt,nt,nt,nt,nt,nt,nt
Cn1c(CN2CCCCC2)nc2cc(NC(=O)c3cccc(Br)c3)ccc21,-12,-26,49*,32,18*,-15,38*,0,-43,11
Cc1cc(C)c(CN2CCN(C(=O)Cn3cnc4c(NCc5ccccc5)ncnc43)CC2)c(C)c1,33,5,80*,47,105*,15,106*,-1,9,70*
